ChEMBL document CHEMBL1201862, “PubChem BioAssay data set” (2004)
Among all 400,000 compounds or so, about 2,100 (0.53%) were called active. Inconclusive results (about 14%) are left out. No rule for the calls is given here. What follows is part of a selection rich in actives, with near analogues and random picks from the rest.

The compounds below were run against Ataxin-2 (Homo sapiens) (UniProt Q99700) (assay: qHTS for Inhibitors of ATXN expression.).
Chain of Ataxin-2 (Homo sapiens) (Q99700 whole entry): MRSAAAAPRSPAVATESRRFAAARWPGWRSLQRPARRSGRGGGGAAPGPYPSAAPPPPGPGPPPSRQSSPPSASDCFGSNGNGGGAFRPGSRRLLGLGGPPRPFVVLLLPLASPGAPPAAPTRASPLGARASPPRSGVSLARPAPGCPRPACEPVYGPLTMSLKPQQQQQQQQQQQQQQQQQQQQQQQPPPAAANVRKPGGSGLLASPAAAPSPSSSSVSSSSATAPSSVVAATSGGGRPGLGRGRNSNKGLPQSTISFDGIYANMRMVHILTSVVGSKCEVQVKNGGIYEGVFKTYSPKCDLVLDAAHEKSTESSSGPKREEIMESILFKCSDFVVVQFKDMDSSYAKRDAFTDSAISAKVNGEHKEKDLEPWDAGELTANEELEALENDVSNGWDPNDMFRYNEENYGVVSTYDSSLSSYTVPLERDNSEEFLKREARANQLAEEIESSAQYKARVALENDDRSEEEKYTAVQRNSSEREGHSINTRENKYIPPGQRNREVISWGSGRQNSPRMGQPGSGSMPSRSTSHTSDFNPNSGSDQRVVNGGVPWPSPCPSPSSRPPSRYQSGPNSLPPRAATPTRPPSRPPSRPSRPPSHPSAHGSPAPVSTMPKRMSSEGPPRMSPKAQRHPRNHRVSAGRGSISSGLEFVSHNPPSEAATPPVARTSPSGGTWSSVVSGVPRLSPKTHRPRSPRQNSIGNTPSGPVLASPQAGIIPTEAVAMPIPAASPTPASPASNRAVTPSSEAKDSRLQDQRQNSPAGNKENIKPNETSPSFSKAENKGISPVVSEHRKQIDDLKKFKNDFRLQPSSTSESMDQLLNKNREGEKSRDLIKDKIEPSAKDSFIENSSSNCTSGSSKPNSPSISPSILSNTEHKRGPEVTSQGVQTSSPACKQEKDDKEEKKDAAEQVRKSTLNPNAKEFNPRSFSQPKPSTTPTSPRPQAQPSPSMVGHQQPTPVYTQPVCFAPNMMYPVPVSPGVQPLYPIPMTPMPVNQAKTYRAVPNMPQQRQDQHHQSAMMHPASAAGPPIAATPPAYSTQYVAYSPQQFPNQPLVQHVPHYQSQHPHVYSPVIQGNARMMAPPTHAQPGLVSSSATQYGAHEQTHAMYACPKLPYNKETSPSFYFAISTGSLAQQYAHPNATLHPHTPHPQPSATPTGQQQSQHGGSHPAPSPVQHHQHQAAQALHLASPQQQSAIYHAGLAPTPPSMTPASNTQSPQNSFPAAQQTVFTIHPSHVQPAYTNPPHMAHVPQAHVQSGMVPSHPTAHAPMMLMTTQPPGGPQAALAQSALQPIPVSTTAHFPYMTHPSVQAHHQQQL
Format: functional
For `Cc1ccc(NC(=O)C2CCN(C(=O)c3ccco3)CC2)cc1`, the Potency was “inactive”. For `COCCNC(=O)Nc1ccc2nc(-c3ccco3)c(-c3ccco3)nc2c1`, the Potency was “inactive”. With `COc1cccc(CN2CCNC(=O)C2CC(=O)NC2CCOCC2)c1OC` (stereo unspecified) the Potency was “inactive”. With `O=C(Nc1nc2ccccc2s1)c1cc2c(s1)-c1ccccc1OC2` the Potency was “inactive”. `CCCCN1C(=O)C(O)(CC(=O)c2ccc(C)cc2C)c2cc(Br)ccc21` (stereo unspecified) was tested, and the Potency was 31.6 µM (active). For `CCc1cccc(C)c1NC(=O)CNCc1ccccc1`, the Potency was “inactive”. In the case of `CCn1nc(NC(=O)c2ccco2)c2cc3cc(C)ccc3nc21`, the Potency is reported as “inactive”. In the case of `CN(C)CC(C(=O)c1ccccc1)c1ccccc1` (stereo unspecified), the Potency is reported as 20 µM (active). With `Cc1cccn2c(=O)c3cc(C#N)/c(=N\C(=O)c4cccs4)n(CCCOC(C)C)c3nc12` the Potency was “inactive”. For `Cc1ccc(C(=O)O)cc1N1C(=O)c2cccc3c([N+](=O)[O-])ccc(c23)C1=O`, the Potency was “inactive”. In the case of `CCCCN1C(=O)c2ccc(C(=O)NC3(C)CCS(=O)(=O)C3)cc2C1=O` (stereo unspecified), the Potency is reported as “inactive”. With `COc1ccc(NC(=O)Cc2nnc(SCC(=O)NC3=NCCS3)n2C)cc1` the Potency was “inactive”. In the case of `CCOC(=O)c1ccc(NC(=O)CC2C(=O)N(c3ccccc3)C(=O)N2Cc2ccc(C)cc2)cc1` (stereo unspecified), the Potency is reported as 22.4 µM (active). With `Cc1cc2sc3ccccc3c(=O)c2c(C)c1O` the Potency was “inactive”. For `CC(=O)Nc1scc(C)c1-c1nc2ccccc2s1`, the Potency was “inactive”. With `CC(=O)Nc1ccc(S(=O)(=O)[N-]c2nc3ccccc3nc2-[n+]2ccc(NC(=O)c3ccc(F)cc3)cc2)cc1` the Potency was “inactive”. In the case of `Cc1ccc(S(=O)(=O)NC(C(=O)Oc2cc3oc(=O)cc(C)c3cc2Cl)C(C)C)cc1` (stereo unspecified), the Potency is reported as “inactive”. In the case of `CCCCN(CCCC)C(=O)C[n+]1cccc(/C=N/O)c1`, the Potency is reported as “inactive”. For `CC(C)c1ccc(C2=CC(c3cccc(Cl)c3)n3ncnc3N2)cc1` (stereo unspecified), the Potency was “inactive”. With `CCCCc1c(-c2ccccc2Br)ncn1CCc1ccccc1OC` the Potency was 28.2 µM (active). For `Cc1ccccc1/C=N/Nc1ccnc2cc(Cl)ccc12`, the Potency was 28.2 µM (active). With `CN1C(=O)c2cccc3c(S(=O)(=O)N(C)C)ccc1c23` the Potency was “inactive”. `CCOC(=O)c1c(NC(=O)c2ccco2)n(C2CCCCC2)c2nc3ccccc3nc12` was tested, and the Potency was “inactive”. For `CCCN(C(=O)CCl)C1=CCCCC1`, the Potency was 5.97 µM (active). For `CSc1nc(O)c(C(c2ccc(C)cc2)c2c(O)nc(SC)nc2O)c(O)n1`, the Potency was “inactive”. For `COc1ccc(OC)c2sc(N(CCCN(C)C)C(=O)CCS(=O)(=O)c3ccccc3)nc12`, the Potency was 25.1 µM (active). `COc1ccccc1/C=C/C(=O)NCC(=O)N=Nc1c(O)[nH]c2ccccc12` was tested, and the Potency was “inactive”. In the case of `COCCCN=C(S)Nc1ccc2nc(N3CCOCC3)cc(C)c2c1`, the Potency is reported as “inactive”. With `COc1cccc(C(=O)C(C#N)=C(SC)SC)c1` the Potency was 14.1 µM (active). `CCOC(=O)c1cnc2nc(N3CCOCC3)nn2c1N` was tested, and the Potency was “inactive”. With `CCOC(=O)c1nc(S(C)(=O)=O)ncc1Cl` the Potency was 39.8 µM (active). With `CC1=NNC(=O)/C1=C\c1cn(-c2ccccc2)nc1-c1ccc(F)cc1` the Potency was 8.91 µM (active). With `COCCNC(=O)c1ccc(Cn2c(SCC(N)=O)nc3ccccc3c2=O)cc1` the Potency was “inactive”. For `O=C(NC(Cc1ccccc1)C(=O)Oc1ccc2c(C(F)(F)F)cc(=O)oc2c1)OCc1ccccc1` (stereo unspecified), the Potency was “inactive”. For `CC(C)Cn1nc(NC(=O)c2cccc(Cl)c2)c2cc3ccccc3nc21`, the Potency was “inactive”. With `COc1ccc(-c2nc3ccccc3c(=O)n2CCOc2c(C)cccc2C)cc1` the Potency was “inactive”. `CCCCCCn1c(=O)n2n(c1=O)C[C@]1(OC(=O)NCC3CCCCC3)CN(S(=O)(=O)c3ccc(C)cc3)C[C@]1(O)C2` was tested, and the Potency was 31.6 µM (active). For `O=C(Oc1cc2oc(=O)c3c(c2cc1Cl)CCCC3)c1cccs1`, the Potency was “inactive”. With `Cc1ccc2nc3c(cc2c1)c(NC(=O)C(C)(C)C)nn3CC(C)C` the Potency was “inactive”. In the case of `COc1ccc2nc(N3CCC(O)CC3)c(C#N)cc2c1`, the Potency is reported as “inactive”. `Fc1ccc(Br)cc1C1C=C(c2cccnc2)Nc2ncnn21` (stereo unspecified) was tested, and the Potency was “inactive”. In the case of `Cc1cc(N2CCOCC2)n2ncc(-c3ccccc3Cl)c2n1`, the Potency is reported as “inactive”. With `O=S(=O)(c1ccccc1)N1CCCN(S(=O)(=O)c2ccccc2)CC1` the Potency was “inactive”. In the case of `CC(C)=CC(=O)Nc1cccc(S(=O)(=O)NC2=NCCCCC2)c1`, the Potency is reported as “inactive”. With `Cc1ccc(S(=O)(=O)N2CCOCC2)cc1NC(=O)COC(=O)/C=C/c1ccco1` the Potency was “inactive”. `Cc1cc(-c2nnc3n2N=C(c2ccccc2)CS3)[nH]n1` was tested, and the Potency was “inactive”. For `Cc1c(C#N)c2n(c1C)CCCC(=O)N2`, the Potency was “inactive”. For `CCOC(=O)c1cc2c(=O)n3ccccc3nc2n(Cc2ccco2)/c1=N/C(=O)c1ccc(OC)cc1OC`, the Potency was “inactive”. For `CNC[C@@H](CC1CCCCC1)NC[C@H](CC(C)C)NCCc1cccc(C(F)(F)F)c1`, the Potency was 15.8 µM (active). With `CC[n+]1c(/C=C/c2ccc(N(C)C)cc2)ccc2ccccc21` the Potency was 10 µM (active). `Nc1c(C(=O)NCc2ccccc2)c2nc3ccccc3nc2n1CCCN1CCOCC1` was tested, and the Potency was “inactive”.
